Laboratory results from PubChem BioAssay AID651699 (Sanford-Burnham Center for Chemical Genomics, 2012).
Among all 360,000 compounds or so, about 2,100 (0.58%) were called active. Shown is part of a subset that was picked to be rich in actives. Unmarked numbers belong to inactive results. Rule as the data show it: active = inhibition above about 36%; inactive = the rest.

target: NEDD8-conjugating enzyme Ubc12 (Homo sapiens) + NEDD8-activating enzyme E1 regulatory subunit (Homo sapiens) (UniProt P61081+Q13564); assay: inhibitors of cullin neddylation, primary screen, biochemical, TR-FRET, uHTS, NAE and Ubc12 (AID 651699); conditions: at 25 µM, stronger effect = higher value
Sequence (P61081 whole entry, looked up): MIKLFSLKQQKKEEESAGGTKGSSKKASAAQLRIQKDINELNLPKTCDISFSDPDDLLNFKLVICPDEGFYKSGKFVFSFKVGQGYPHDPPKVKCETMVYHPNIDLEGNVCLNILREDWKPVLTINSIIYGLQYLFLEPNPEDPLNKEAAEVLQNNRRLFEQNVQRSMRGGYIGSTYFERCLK
Sequence (Q13564 whole entry, looked up): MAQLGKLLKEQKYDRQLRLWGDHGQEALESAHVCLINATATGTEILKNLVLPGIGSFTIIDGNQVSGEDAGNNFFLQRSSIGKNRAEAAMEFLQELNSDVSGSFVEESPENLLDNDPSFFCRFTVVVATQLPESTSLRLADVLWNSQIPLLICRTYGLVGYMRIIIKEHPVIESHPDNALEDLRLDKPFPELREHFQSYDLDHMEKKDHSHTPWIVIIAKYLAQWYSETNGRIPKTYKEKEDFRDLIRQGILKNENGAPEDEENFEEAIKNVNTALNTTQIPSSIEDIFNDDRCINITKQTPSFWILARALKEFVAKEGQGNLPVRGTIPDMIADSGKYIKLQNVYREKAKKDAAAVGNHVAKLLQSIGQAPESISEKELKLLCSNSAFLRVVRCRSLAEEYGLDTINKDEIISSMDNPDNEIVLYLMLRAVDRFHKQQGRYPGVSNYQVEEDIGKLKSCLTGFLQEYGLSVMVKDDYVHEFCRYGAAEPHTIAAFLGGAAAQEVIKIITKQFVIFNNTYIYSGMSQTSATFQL

| SMILES | inhibition |
| --- | --- |
| CCCCNS(=O)(=O)c1ccc(S(=O)(=O)n2cnc3ccccc32)cc1 | -2.84% |
| COc1ccc(N(CC(=O)N/N=C/c2cccc3c2OCCO3)S(=O)(=O)c2ccc(NC(C)=O)cc2)cc1 | 38.9% (active) |
| CCOc1ccc(NC(=O)C2CCCN(C(=O)Nc3ccccc3)C2)cc1 (centres undefined) | -6.95% |
| COc1ccc2c(c1)C(C)=CC(C)(C)N2C(=O)CNCc1ccc2c(c1)OCO2 | -2.09% |
| CCCCCN(C(=O)NC(=O)Nc1ccccc1C)S(C)(=O)=O | -3.04% |
| COCOCCn1cc(CN2CCS(=O)(=O)N(Cc3ccc(-c4ccc(OC)cc4)cc3)C(CC(C)C)C2=O)nn1 (centres undefined) | -8.33% |
| Cc1cccc2cc3c(N)c(C(=O)N4CCCc5ccccc54)sc3nc12 | -5.05% |
| Cc1cc(C)c(C)c(S(=O)(=O)N2CCN(C(=O)c3ccc4c(=O)n5c(nc4c3)CCC5)CC2)c1C | 20.1% |
| COc1cc2c(cc1CNC[C@H]1O[C@@H](n3cnc(C(N)=O)n3)[C@H](O)[C@@H]1O)OCO2 | 0.3% |
| O=S(=O)(c1cccc(Cn2nnc(-c3ccc(F)cc3)n2)c1)N1CCOCC1 | -1.01% |
| COc1ccc(S(=O)(=O)N2CCN(C)CC2)c(C)c1 | -9.29% |
| COc1ccc2oc(C(=O)NCC(Cc3ccccc3)N(C)C)c(C)c2c1 (centres undefined) | 43.3% (active) |
| COc1ccc(CCN2C(=O)C3CC=C(C)CC3C2=O)cc1OC (centres undefined) | 1.1% |
| NNC(=O)c1oc2nc(-c3ccccc3)cc(-c3ccco3)c2c1N | 51.2% (active) |
| CCC(C)(C(=O)NC1CCCC1)N(C(=O)CNC(C)=O)c1ccc(C)cc1 (centres undefined) | -5.51% |
| CC(=O)c1ccc(Nc2nc(C(N)c3ccccc3)cs2)cc1 (centres undefined) | 41.1% (active) |
| COc1cccc(NC(=O)CN(C)C(=O)/C=C/c2cn(-c3ccccc3)nc2-c2cccs2)c1 | 60.2% (active) |
| CC(CCO)Nc1nc2c([nH]1)c(=O)n(C)c(=O)n2C (centres undefined) | 10.7% |
| NC(=O)C1(N2CCCCC2)CCN(C(=O)c2ccc(C#Cc3ccccc3)o2)CC1 | -13.2% |
| Cc1ccc(/C=C2\CCn3c2nc2cc(C(=O)O)ccc2c3=O)c(C)c1 | 31.9% |

| SMILES | inhibition |
| --- | --- |
| Cc1nc2sc(C(=O)c3ccccc3)c(N)c2c2c1CCCC2 | 47.1% (active) |
| COc1ccc(Br)cc1/C=N/Nc1ccc(S(=O)(=O)Nc2ccccc2C(=O)O)cc1[N+](=O)[O-] | -8.62% |
| COc1ccc(CNC(=O)C(=O)N2CCC3(CC2)OCCN3S(=O)(=O)c2ccc(C)cc2)cc1 | 4.54% |
| Cc1noc(C)c1C(=O)OCC(=O)/C=C1\N(C)c2ccccc2C1(C)C | 43.7% (active) |
| Cc1ccc(C2CC(c3cccc(NS(C)(=O)=O)c3)=NN2S(C)(=O)=O)cc1 (centres undefined) | 7.24% |
| COc1ccc(OC)c(C(C)NC(=S)Nc2ccc(S(=O)(=O)Nc3ncccn3)cc2)c1 (centres undefined) | 5.42% |
| COc1cccc(Cn2cc(/C=N/NC(=O)c3cc(O)cc(O)c3)c3ccccc32)c1 | 57.8% (active) |
| CC(OC(=O)/C=C/c1ccccc1)C(=O)Nc1ccc(C(N)=O)cc1 (centres undefined) | 9.24% |
| CCOc1cc(C(=O)Nc2c(C)ccc3nsnc23)cc(OCC)c1OCC | 41.7% (active) |
| CS(=O)(=O)Nc1cccc(C2=NN(C(=O)c3cccc(F)c3)C(c3cccs3)C2)c1 (centres undefined) | -5.27% |
| Cc1ccc(CSCC(=O)N(C)CC(=O)Nc2ccc(C)cc2)cc1 | 5.66% |
| Cc1nc2ccc(S(=O)(=O)NCC(=O)O)cc2s1 | 7.99% |
| COc1ccc(N2C(=O)CC(Sc3n[nH]c(-c4ccc(C)cc4)n3)C2=O)cc1 (centres undefined) | 0.38% |
| COc1cccc(NC(=O)CN(C)C(=O)c2cc(Cl)nc3ccccc23)c1 | -0.49% |
| O=C(OCc1ccccc1)N1CCC2CC1c1cc(N3CCN(S(=O)(=O)c4cc(Cl)cc(Cl)c4)CC3)ccc12 (centres undefined) | 19.3% |
| COCCCNc1nc2ccccc2nc1NS(=O)(=O)c1ccc(F)cc1 | 37.4% (active) |
| CC(=O)Nc1ccc(S(=O)(=O)N(CCc2ccccc2)CC(=O)N/N=C/c2ccc(C(=O)O)cc2)cc1 | -5.24% |
| CCOC(=O)c1cnn(Cc2ccccc2Cl)c1N | 4.25% |
| O=C(NCc1cccnc1)Nc1cccc(NC(=O)NCc2cccnc2)c1F | 2.41% |
| CC(C)Cc1nc(N2CCOCC2)c(C#N)c2c1CCC2 | 44.8% (active) |

| SMILES | inhibition |
| --- | --- |
| COc1ccc(C2CC(c3cccs3)=NN2C(=O)CSc2nnc(N)s2)cc1OC (centres undefined) | -4.71% |
| CCOCCCNC(=O)C(NC(=O)CNC(=O)c1ccccc1)c1ccc(OC)cc1 (centres undefined) | 0.37% |
| Cc1ccc2occ(/C=N/NC(=O)c3ccccc3C)c(=O)c2c1 | 42.8% (active) |
| CC(C)(C)OC(=O)C[C@@H]1C/C=C\C[C@@H](CC(=O)N[C@H](CO)Cc2ccccc2)C(=O)NCCOC1=O | -4.28% |
| COc1ccc2c(c1OC)C(=O)N(c1ccc(O)cc1)C2 | 14.7% |
| O=C(N/N=C/c1ccoc1)c1ccc(Cl)cc1Cl | 1.29% |
| CC(OC(=O)c1cc2ccccc2o1)C(=O)Nc1ccc(N2CCOCC2)cc1 (centres undefined) | 2.93% |
| COc1ccc2[nH]c(C(=O)N/N=C/c3cc(OC)c(OC)c(OC)c3)cc2c1 | 59.3% (active) |
| COC(=O)Cn1c(=NC(=O)CSCC(=O)Nc2cc(C)on2)sc2ccccc21 | 6.58% |
| O=C(CCl)NNc1cccc(Cl)n1 | 3.4% |
| Cc1ccccc1NC(=O)COc1cccc2c1CCNC2=O | -9.32% |
| COc1ccc([N+](=O)[O-])cc1NC(=O)COC(=O)/C=C/c1ccco1 | -34% |
| O=C(NCc1cccc(C(F)(F)F)c1)c1ccc2sc(COCCO)nc2c1 | 3.36% |
| CC(Sc1ncnc2c1cnn2-c1ccccc1)C(=O)Nc1ccc(N2CCOCC2)cc1 (centres undefined) | 3.26% |
| CSc1nc2nc3c(c(=O)n2[nH]1)CCC3 | -7.01% |
| O=C(CNC(=O)c1cccnc1)N/N=C/c1cc(Br)c(O)c(Br)c1 | 5.12% |
| Cc1sc2c(c1C)c(=O)n(-c1ccccc1)c1nncn21 | -4.64% |
| C=CCN1C(=O)C(O)(CC(=O)c2ccccn2)c2ccccc21 (centres undefined) | 1.24% |
| O=C(NCc1cccc(Cl)c1)C1=CC=CN2CCS(=O)(=O)N=C12 | 33% (active) |
